Pf apPOL block: Pf-apPOL DNA polymerase inhibition | Recombinant Pf-apPOL, molecular beacon fluorescence, 1.5 h | 210,000 tested, 0.25% active | AID 1794808 | inhibition, % at 10 µM
mHTT CaM bind: mHTT-calmodulin interaction abrogation | AlphaScreen His-mHTT/GST-CaM binding, luminescence | 190,000 tested, 3.6% active | inhibition, % at 15 µM | AID 1671202;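 further: 0% = both proteins with DMSO and 100% = one protein alone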
* = called active by the depositor. Many of the other results were omitted from the sample, so hits are more common in it than they were. No stated cut-off is given here; in the data, active means inhibition above about 50%; inactive means the rest.

How did CCOc1ccc(CCNC(=O)Cn2nnc(-c3ccc(F)cc3)n2)cc1OCC do in these assays?
Pf apPOL block: -41; mHTT CaM bind: -1

What do the screens show for `CCN(CC)c1ccc(NC(=O)c2ncn[nH]2)cc1`?
Pf apPOL block: -2; mHTT CaM bind: 41

How did Cn1cnnc1C1CCCCN1C(=O)Cc1c[nH]c2ccccc12 (stereo unspecified) do in these assays?
Pf apPOL block: 91*; mHTT CaM bind: 4

What do the screens show for `c1ccc(CC2CCN(c3nc4cccnc4s3)CC2)cc1`?
Pf apPOL block: 3; mHTT CaM bind: 5

What do the screens show for `Cc1ccnc(Nc2nc(CC(=O)Nc3nc4c(s3)CCCC4)cs2)c1`?
Pf apPOL block: 12; mHTT CaM bind: 30

How did Cc1ccc(N2COc3ccc(Cl)cc3C2)cc1 do in these assays?
Pf apPOL block: -5; mHTT CaM bind: 64*

What do the screens show for `C=C1CCN([C@@H](CC(C)C)C(=O)NCc2ccc(Cl)cc2)S(=O)(=O)c2ccccc21`?
Pf apPOL block: -2; mHTT CaM bind: 70*

Results for CN(C(=O)Cc1c(C(=O)O)[nH]c2ccc(Cl)cc12)c1ccc(Br)cc1 ?
Pf apPOL block: 1; mHTT CaM bind: 10

How did CCn1cc2c3c(cccc31)CN(C(=O)Nc1cccc(F)c1C)CC2 do in these assays?
Pf apPOL block: 1; mHTT CaM bind: -3

How did Cc1ccccc1C(=O)N1CC(C(=O)NCc2ccccn2)C(c2cccc(F)c2)C1 (stereo unspecified) do in these assays?
Pf apPOL block: -3; mHTT CaM bind: 28

What do the screens show for `CCOc1ccccc1CNC1CCN(c2ccc(C(=O)NC3CC3)cn2)C1` (stereo unspecified)?
Pf apPOL block: 0; mHTT CaM bind: 0

What do the screens show for `Cc1onc(-c2ccccc2)c1C1=N/C(=C\c2cccc(Cl)c2)C(=O)O1`?
Pf apPOL block: -8; mHTT CaM bind: 5

How did CC(=O)Nc1ccc(NC(NC(=O)c2cccs2)C(=O)c2ccccc2)cc1 (stereo unspecified) do in these assays?
Pf apPOL block: -5; mHTT CaM bind: 9

What do the screens show for `Cc1cc(O)c2c(c1)OC(=Cc1cccc(Br)c1)C2=O`?
Pf apPOL block: -13; mHTT CaM bind: 56*

What do the screens show for `CC1=NN(C(=O)CCCc2ccccc2)C(O)(c2ccc(Br)cc2)C1` (stereo unspecified)?
Pf apPOL block: 1; mHTT CaM bind: 58*

How did Cc1cccc(-n2nc3c(c2NC(=O)c2ccco2)CSC3)c1 do in these assays?
Pf apPOL block: 2; mHTT CaM bind: 72*

How did Cc1ccc(N2NC(=O)/C(=C\c3cccc([N+](=O)[O-])c3)C2=O)cc1Cl do in these assays?
Pf apPOL block: 0; mHTT CaM bind: 77*

What do the screens show for `CCOC(=O)c1cccc(NS(=O)(=O)c2ccc3[nH]c4c(c3c2)CCCC4)c1`?
Pf apPOL block: -3; mHTT CaM bind: 95*

Results for CN(Cc1ccccc1)Cc1cncc(-c2cc3ccccc3s2)c1 ?
Pf apPOL block: -2; mHTT CaM bind: 80*

Results for CC12CC3(C)CC(C)(C1)CC(C(=O)Nc1ccc(C45CC6CC(CC(C6)C4)C5)cc1)(C2)C3 ?
Pf apPOL block: -3; mHTT CaM bind: 2

Results for COc1ccc(-c2cc3n(n2)CCCN(Cc2ccoc2)C3)cc1 ?
Pf apPOL block: -3; mHTT CaM bind: 13

What do the screens show for `COc1ccccc1NC(=O)N1CCc2c(c3cc(F)ccc3n2C)C1`?
Pf apPOL block: -4; mHTT CaM bind: 82*

What do the screens show for `Cc1ccc(C(=O)Nc2ccc(N3CCOCC3)cc2)cc1C`?
Pf apPOL block: 3; mHTT CaM bind: 11

Results for O=C(Nc1ccncc1)c1ccc(CNS(=O)(=O)c2ccccc2F)cc1 ?
Pf apPOL block: -6; mHTT CaM bind: -5

What do the screens show for `Cc1nnc(C)c2c(C)n(-c3ccc(N)cc3)c(C)c12`?
Pf apPOL block: -2; mHTT CaM bind: 55*

How did CCCn1cc(C2=CCN(C(=O)NCc3ccccc3)CC2)c2cccnc21 do in these assays?
Pf apPOL block: -6; mHTT CaM bind: 32

What do the screens show for `CCOc1ccc(NC(=O)C2CN(S(=O)(=O)c3cccnc3)CC23CCCCC3)cc1` (stereo unspecified)?
Pf apPOL block: -1; mHTT CaM bind: 52*

How did Cn1nc(C(=O)NCc2ccc(F)cc2)c2c1CCN(C(=O)c1ccc(F)cc1)C2 do in these assays?
Pf apPOL block: -4; mHTT CaM bind: -6

What do the screens show for `CN1CCN(CCNC(=O)c2cccc(N3CCNC(c4ccccc4)C3)n2)CC1` (stereo unspecified)?
Pf apPOL block: -8; mHTT CaM bind: -5

Results for Cc1nnc(NC(=O)CN2CC(c3nc(Cc4ccccc4)no3)C2)s1 ?
Pf apPOL block: -5; mHTT CaM bind: -3

How did O=C(CSc1nc2ccccc2o1)Nc1ccccc1[N+](=O)[O-] do in these assays?
Pf apPOL block: -3; mHTT CaM bind: 55*

What do the screens show for `COc1ccc(NC(=O)C2CCN(c3cccc(Cl)c3)C2=O)c(OC)c1` (stereo unspecified)?
Pf apPOL block: -4; mHTT CaM bind: 16

How did COc1cccc(C2=NN3C(C2)c2cccc(OC)c2OC3c2cc(OC)c(OC)c(OC)c2)c1 (stereo unspecified) do in these assays?
Pf apPOL block: -22; mHTT CaM bind: 48

How did Cc1ccc(Cl)cc1N1CCN(C(=O)C2CCN(c3ccncc3)CC2)CC1 do in these assays?
Pf apPOL block: 2; mHTT CaM bind: 100*

What do the screens show for `NC(N)=NN=C(/C=C/c1ccc([N+](=O)[O-])o1)/C=C/c1ccc([N+](=O)[O-])o1`?
mHTT CaM bind: 100*

What do the screens show for `Cc1nc(CSc2ccc3nnc(-c4ccccn4)n3n2)cs1`?
Pf apPOL block: -4; mHTT CaM bind: 76*

How did Cc1ccn2c(-c3csc(Nc4ncccn4)n3)c(C)nc2c1 do in these assays?
Pf apPOL block: -3; mHTT CaM bind: 0

How did CN(C)c1ccc(/C=C/C=C2/SC(=N)NC2=O)cc1 do in these assays?
Pf apPOL block: 2; mHTT CaM bind: 62*

What do the screens show for `O=C(NC(NCC1CCCO1)C(Cl)(Cl)Cl)c1ccco1` (stereo unspecified)?
Pf apPOL block: 97*; mHTT CaM bind: -1

How did CCCOc1ccc(C(=O)Nc2nnc(C3CC(=O)N(c4ccc(OCC)cc4)C3)o2)cc1 (stereo unspecified) do in these assays?
Pf apPOL block: -3; mHTT CaM bind: 16

What do the screens show for `N#CC1=C(N)Oc2n[nH]c(-c3cccs3)c2C1c1cccs1` (stereo unspecified)?
Pf apPOL block: 2; mHTT CaM bind: 7

Results for COc1ccc(C=C2Oc3c(CN4CCCCC4)c(O)cc(C)c3C2=O)c(OC)c1OC ?
Pf apPOL block: -10; mHTT CaM bind: -2

Results for Cc1cccc(C(=O)NC2CCN(c3ccccc3C(=O)N(C)C(C)C)CC2)c1 ?
Pf apPOL block: 1; mHTT CaM bind: 9

What do the screens show for `COc1ccc(C2Oc3c(ccc4cc(OC)c(OC)cc34)-c3cc(OC)c(OC)cc32)cc1` (stereo unspecified)?
mHTT CaM bind: 11

Results for Cc1cccc(NC(=O)Cc2nc(-c3ccccn3)n[nH]2)c1C ?
Pf apPOL block: -8; mHTT CaM bind: 99*

How did COc1cc(NC(=O)CSc2nc3nc(C)c(Cc4ccccc4C)c(C)n3n2)cc(OC)c1 do in these assays?
Pf apPOL block: -8; mHTT CaM bind: 16

Results for CCC(C)NC(=O)N1CCC2(CC1)Nc1cc(F)ccc1-n1cccc12 (stereo unspecified) ?
Pf apPOL block: -3; mHTT CaM bind: 37

Results for Cc1ccnc(N2CCCC(C(=O)N3CCN(c4ncccn4)CC3)C2)n1 (stereo unspecified) ?
Pf apPOL block: -6; mHTT CaM bind: -3

What do the screens show for `O=C(NCC(O)c1ccsc1)c1c(F)cccc1Cl` (stereo unspecified)?
Pf apPOL block: -4; mHTT CaM bind: -16

How did COc1cc(S(=O)(=O)NCc2ccc3c(c2)OCO3)c(OC)cc1Br do in these assays?
Pf apPOL block: -9; mHTT CaM bind: 0

What do the screens show for `CCCC(=O)Nc1c(-c2ccc(C)cc2)nc2cc(C)ccn12`?
Pf apPOL block: 1; mHTT CaM bind: 15

What do the screens show for `O=C(Cn1cc([N+](=O)[O-])nc1[N+](=O)[O-])Nc1cc(Oc2ccccc2)cc([N+](=O)[O-])c1`?
Pf apPOL block: 0; mHTT CaM bind: 51*

What do the screens show for `O=[N+]([O-])c1ccc(NCCNS(=O)(=O)Cc2ccccc2)c(Cl)c1`?
Pf apPOL block: -14; mHTT CaM bind: 17

Assay outcomes (PubChem)
